Among the test systems are HCT-15 colon; HT29 colon; SNB-75 CNS; SNB-19 CNS; U251 CNS; PC-3 prostate; SK-MEL-5 melanoma; UACC-62 melanoma; LOX IMVI melanoma; SK-MEL-28 melanoma; SK-MEL-2 melanoma; SN12C renal; UO-31 renal; TK-10 renal; ACHN renal; CAKI-1 renal; A498 renal; CCRF-CEM leukemia; MOLT-4 leukemia; EKVX NSCLC.
What all share (test): NCI-60 one-dose screen, 48 h (100 = growth as untreated, 0 = no growth, -100 = all killed)
Common to all, as to conditions: 10 µM unless noted

Several values for one entry are separate records, joined by “and”; a condition that tells them apart may be missing. Equal entries are not always repeated. This is part of a sample that, as a whole, favours compounds with a hit. Of some 83,000 tested, about 20% had one in any assay.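 Assay: single dose, 48 h. Readout: percent growth (0 = no net growth; negative = cell death). Active: <10.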 A number with no mark means an inactive call. Activity calls are given as the source filed them.

For `O=Nc1ccc(NO)c2ccccc12`, the growth in the assay on HCT-15 colon was 99.5% and 95.7%; with HT29 colon, 106% and 35.3%; in the assay with SNB-75 CNS it was 95.8% and 90.8%; in the assay with SNB-19 CNS it was 118% and 99%; in the assay with U251 CNS, 101% and 79%; in the assay on PC-3 prostate, 81.9% and 36.4%. Further, the growth in the assay on SK-MEL-5 melanoma was 94.1% and 81.3%; with UACC-62 melanoma, 95.9% and 61.9%; with LOX IMVI melanoma it was 102% and 17.4%; with SK-MEL-28 melanoma it was 113% and 94.6%; with SK-MEL-2 melanoma, 103% and 59.7%; in the assay with SN12C renal, 103% and 60.5%. The growth in the assay on UO-31 renal is 88.7% and 65.3%; in the assay on TK-10 renal, 132% and 125%; in the assay on ACHN renal it was 97.6% and 79.2%; in the assay on CAKI-1 renal, 83.8% and 80.3%; in the assay with A498 renal, 74% and 102%; in the assay with CCRF-CEM leukemia it was 106% and 57.6%. In addition, the growth in the assay with MOLT-4 leukemia was 108% and 74.1%.
For the molecule `O=C1C=C(Nc2ccccc2)c2ncccc2C1=O`, the growth is -68.7% (active) in the assay on HCT-15 colon; -37% (active) in the assay on HT29 colon; -97.1% (active) with SNB-75 CNS; -92.8% (active) in the assay with SNB-19 CNS; -97.9% (active) with U251 CNS; -17.7% (active) in the assay on PC-3 prostate. The growth in the assay with SK-MEL-5 melanoma was -97.8% (active); with UACC-62 melanoma, -92.3% (active); in the assay on LOX IMVI melanoma it was -77.7% (active); in the assay on SK-MEL-28 melanoma, -81.3% (active); in the assay with SK-MEL-2 melanoma it was -66.8% (active); in the assay on EKVX NSCLC, -85.3% (active). In addition, the growth in the assay on SN12C renal was -88.8% (active); in the assay with TK-10 renal, -96.9% (active); with ACHN renal, -98.3% (active); with CAKI-1 renal, -95.9% (active); with A498 renal, -87.5% (active); in the assay with CCRF-CEM leukemia, -29.9% (active). In addition, the growth in the assay with MOLT-4 leukemia is -49.6% (active).
`Nc1[nH]nc(Nc2ccccc2)c1-c1nc2ccccc2s1`: the growth was 11.1% in the assay with HCT-15 colon; 58.5% in the assay with HT29 colon; 44.2% in the assay on SNB-75 CNS; 34% in the assay on SNB-19 CNS; 22% in the assay with U251 CNS; 14.9% in the assay with PC-3 prostate. For the same molecule, the growth was 57.6% with SK-MEL-5 melanoma; 27.2% with UACC-62 melanoma; -79.1% (active) in the assay with LOX IMVI melanoma; 35.4% with SK-MEL-28 melanoma; 26.8% in the assay with SK-MEL-2 melanoma; 19% in the assay on EKVX NSCLC. The growth with SN12C renal is 34.2%; in the assay with TK-10 renal, 23%; in the assay with ACHN renal it was 15.5%; with CAKI-1 renal, 25.1%; in the assay with A498 renal, 46.8%; with CCRF-CEM leukemia it was 8.45% (active). Further, the growth with MOLT-4 leukemia was 4.06% (active).
As for `Clc1nccc2c(-c3csc(-c4c[nH]c5ccc(Br)cc45)n3)c[nH]c12`, the growth in the assay with HCT-15 colon is -49.4% (active); in the assay with HT29 colon it was 5.95% (active); in the assay on SNB-75 CNS, 21%; in the assay on SNB-19 CNS, 44.6%; with U251 CNS it was -2.09% (active); with PC-3 prostate, 19.9%. In addition, the growth in the assay with SK-MEL-5 melanoma was 47.2%; with UACC-62 melanoma, 17%; in the assay on LOX IMVI melanoma, -31.9% (active); in the assay on SK-MEL-28 melanoma it was -8.62% (active); in the assay with SK-MEL-2 melanoma it was 48.7%; with EKVX NSCLC it was 42.5%. The growth was 54% in the assay on SN12C renal; 28.6% in the assay with TK-10 renal; 6.55% (active) in the assay with ACHN renal; 32.9% in the assay on CAKI-1 renal; -1.69% (active) with A498 renal; 20.1% in the assay on CCRF-CEM leukemia. For the same molecule, the growth in the assay on MOLT-4 leukemia is 22%.
Consider `Cc1ccc(NC(=O)c2sc3nc(C)c(C(=O)c4ccccc4)cc3c2N)cc1`, for which the growth with HCT-15 colon was 83.1%; in the assay with HT29 colon, 102%; in the assay on SNB-75 CNS, 70.7%; with SNB-19 CNS, 83.3%; in the assay on U251 CNS it was 88.5%; in the assay on PC-3 prostate, 92.2%. Besides, the growth in the assay with SK-MEL-5 melanoma is 94.1%; in the assay with UACC-62 melanoma, 79.5%; in the assay on LOX IMVI melanoma, 94.9%; with SK-MEL-28 melanoma, 92%; in the assay with SK-MEL-2 melanoma, 93.8%; with EKVX NSCLC it was 72.4%. Moreover, the growth was 95.8% in the assay with SN12C renal; 99.5% in the assay with TK-10 renal; 92.8% in the assay with ACHN renal; 76.1% in the assay with CAKI-1 renal; 4.97% (active) in the assay with A498 renal; 94.3% in the assay with CCRF-CEM leukemia. Also, the growth in the assay with MOLT-4 leukemia is 104%.
Consider `CCOC(=O)C1=C(C)NC(=O)NC1c1c(Cl)n(-c2ccccc2)c2ccccc12` (centres undefined), for which the growth in the assay on HCT-15 colon is 85.8%; in the assay with HT29 colon it was 80.7%; in the assay with SNB-75 CNS it was 84.8%; with SNB-19 CNS, 83.9%; in the assay on U251 CNS it was 89.2%; in the assay with PC-3 prostate, 56.7%. The growth in the assay with SK-MEL-5 melanoma is 75.4%; in the assay with UACC-62 melanoma, 68.4%; with LOX IMVI melanoma it was 89.3%; in the assay on SK-MEL-28 melanoma, 94.1%; in the assay on SK-MEL-2 melanoma, 102%; with EKVX NSCLC it was 96.8%. Further, the growth was 92.7% in the assay with SN12C renal; 98.9% in the assay with TK-10 renal; 85.1% in the assay on ACHN renal; 70.7% in the assay on CAKI-1 renal; 78.2% in the assay with A498 renal; 3.16% (active) with CCRF-CEM leukemia. For the same molecule, the growth in the assay with MOLT-4 leukemia is 78.8%.

These data come from PubChem BioAssay (NCI).
